# BioA inh-1 = inhibitors of Mycobacterium tuberculosis BioA enzyme; purified M. tuberculosis BioA enzyme, plate reader; inhibition, % at 9.99 µM; hit rate 0.096% among 360,000; in the data active = inhibition above about 40%; inconclusive = no clear call, values can overlap the other calls
# RN4220 kill = S. aureus RN4220 growth inhibition; OD600, 16 h; inhibition, % (no concentration beside the values); hit rate 0.33% among 330,000; AID 1259311; in the data active = inhibition above about 85%;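 also: plate controls were untreated cells for no effect and reference antibiotic for full effect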
# PfHsp40 yeast = rescue of PfHsp40-mediated yeast toxicity; AID 504582; hit rate 0.68% among 340,000; growth rescue, % at 12.5 µM; S. cerevisiae expressing PfHsp40, growth rescue, ATP luminescence; in the data active = growth rescue above about 28%, passing the limit was not always enough; inconclusive = no clear call, values can overlap the other calls;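 also: yeast W303a lacking pdr1 and pdr3 grown in galactose medium; growth measured after three days at 30 °C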
# Mtb bLac sens = beta-lactam sensitization of Mtb H37Rv; inhibition, % at 25 µM; AID 434955; M. tuberculosis H37Rv growth with meropenem, percent inhibition; hit rate 0.27% among 330,000;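 also: growth measured after seven days incubation then overnight dye step; 0% = bacteria only wells and 100% = bacteria with antibiotic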
# Sa ugtP lethal = growth inhibition of S. aureus ugtP deletion strain; S. aureus RN4220 ugtP deletion, OD600 growth, 16 h; growth inhibition, % (no concentration beside the values); hit rate 0.54% among 330,000; in the data active = growth inhibition above about 68%;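 also: plate controls were untreated wells for no effect and antibiotic for full effect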
# BioA inh-2 = Mtb BioA enzyme inhibition | 310 tested, under 10 active | max activity, % | purified BioA enzyme, plate reader, dose response | shares compounds with BioA inh-1;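 also: top concentration of the dilution series was 10 µM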
# Target sequence (P9WQ81 whole entry, looked up): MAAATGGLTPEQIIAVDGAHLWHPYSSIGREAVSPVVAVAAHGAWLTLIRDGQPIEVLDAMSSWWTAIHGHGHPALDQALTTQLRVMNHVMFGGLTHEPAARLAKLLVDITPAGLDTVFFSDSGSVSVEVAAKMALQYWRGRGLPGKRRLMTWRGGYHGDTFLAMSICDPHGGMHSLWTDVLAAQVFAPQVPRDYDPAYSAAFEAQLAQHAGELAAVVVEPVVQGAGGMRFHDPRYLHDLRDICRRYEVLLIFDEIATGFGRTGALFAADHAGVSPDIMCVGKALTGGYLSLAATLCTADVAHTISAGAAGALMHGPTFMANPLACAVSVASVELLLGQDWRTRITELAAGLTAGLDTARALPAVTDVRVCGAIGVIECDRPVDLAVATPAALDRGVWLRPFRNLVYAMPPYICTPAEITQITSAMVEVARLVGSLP
# HepG2 cytotox = kills HepG2 cells; HepG2 cytotoxicity, plate reader; max activity, %; 310 tested, under 10 active; shares compounds with BioA inh-1; AID 651898
# NIH3T3 tox 5 = NIH3T3 viability loss | shares compounds with BioA inh-1 | NIH3T3 cytotoxicity, plate reader | activity change, negative = cytotoxicity, % at 26 µM | 310 tested, under 10 active | AID 651900
# * marks the source's active call; other numbers are inactive results; i = inactive; ? = inconclusive; nt = no result shown; [ ] = another dose, or the depositor's remark. Compounds with a hit are over-represented: about 0.9% of the library has one in this group of screens. Unless noted, no rule for the calls is given here.
SMILES,BioA inh-1,RN4220 kill,PfHsp40 yeast,Mtb bLac sens,Sa ugtP lethal,BioA inh-2,HepG2 cytotox,NIH3T3 tox 5
COc1ccc(NC(=O)NC(CCSC)C(=O)O)cc1Cl (stereo not given),nt,4,nt,nt,0,nt,nt,nt
O=C(c1cccc(F)c1)N1CC[C@@H]2[C@H](CO)Nc3ccc(-c4cccc(F)c4)cc3[C@@H]21,41*,nt,nt,nt,nt,-6,i,-7
O=C(CSc1nc2cc(C(=O)O)ccc2c(=O)n1-c1ccc(F)cc1)Nc1ccc(F)c(F)c1F,81*,1,2,0,4,-9,-8,-12
C=CCCC(Cc1ccc(F)cc1)C(=O)OCCNC(=O)C(CC=C)CC(=O)NC(CO)Cc1ccccc1 (stereo not given),nt,0,nt,nt,7,nt,nt,nt
Cn1c(=O)c2[nH]cnc2n(C)c1=O,-2,6,0,-3,1,nt,nt,nt
CCn1c(=O)n(CC)c2cc(N3CCCC3)c(NC(=O)c3ccc(F)cc3)cc21,17,nt,-1,26,nt,nt,nt,nt
Cc1cc([N+](=O)[O-])ccc1-c1ccc(C2Nc3ccccc3C(=O)N2O)o1 (stereo not given),nt,7,168*,-6,-12,nt,nt,nt
C=CCn1c(COc2ccccc2F)nnc1SCCN1C(=O)c2ccccc2C1=O,44*,7,-1,51,-4,-7,12,0
COc1ccc(Nc2c(-c3ccc(C)cc3)nc3cnccn23)cc1,nt,3,-1,3,0,nt,nt,nt
Cc1cccc(-c2ccc3c(c2)C2CC3CCN2)c1 (stereo not given),56*,nt,-1,nt,nt,-11,-9,-8
C/C=C/c1ccc2c(c1)O[C@@H](CN(C)C(=O)c1ccc3c(c1)OCO3)[C@@H](C)CN([C@@H](C)CO)S2(=O)=O,46*,nt,nt,nt,nt,8,i,-6
COc1cnc(-c2ccccn2)nc1Sc1ccc(Cl)cc1,0,4,1,80,2,nt,nt,nt
O=C(O)c1ccccc1NSc1ccccc1[N+](=O)[O-],nt,13,0,6,-8,nt,nt,nt
COC(=O)c1c(C(=O)OC)c(-c2ccccc2)n2c1CS(=O)C2 (stereo not given),73*,3,-1,-26,0,-2,24,6
CC(=O)O[C@H]1CC[C@]2(C)C3CC[C@@]4(C)C(C[C@@H](O)[C@@H]4O)C3[C@@H](OC(C)=O)C[C@H]2C1 (stereo not given in full),-2,nt,nt,nt,nt,nt,nt,nt
COc1cc(C(=O)Nc2cccnc2)cc(OC)c1OC,80*,2,0,-7,6,-9,-14,-10
O=C(Nc1ccc(F)c(F)c1)c1ccc(-n2cncn2)c([N+](=O)[O-])c1,79*,-3,1,3,4,2,-5,2
O=C(c1ccc(Br)o1)N1CCN(Cc2ccc3c(c2)OCO3)CC1,14,1,-1,15,4,nt,nt,nt
O=C(c1ccc2c(c1)OCO2)N1CC[C@@H]2[C@H](CO)Nc3ccc(-c4ccc(F)cc4)cc3[C@@H]21,90*,nt,nt,nt,nt,-7,i,-13
Nc1ccn(CC(=O)NC(CO)Cc2c[nH]c3ccccc23)c(=O)n1 (stereo not given),nt,7,nt,nt,0,nt,nt,nt
O=C(Nc1nnc(-c2cccs2)o1)c1cccc(C(F)(F)F)c1,-1,100*,21,96,100*,nt,nt,nt
COc1cccc(-c2ccc3c(c2)[C@@H]2[C@@H](CCN2C(=O)c2cccc(F)c2)[C@@H](CO)N3)c1,-2,nt,nt,nt,nt,nt,nt,nt
Cc1c(C(N)=O)sc(N)c1C(=O)OC(C)C,92*,0,-1,-1,-1,-5,-5,-14
Clc1ccc(CSc2nnc(-c3cccnc3)o2)cc1,65*,7,2,4,9,-9,-12,-3
O=C(Nc1ccccc1)C1=CC(c2csc3ccccc23)CC(OCc2ccc(CO)cc2)O1 (stereo not given),nt,-4,nt,nt,1,nt,nt,nt
SMILES,BioA inh-1,RN4220 kill,PfHsp40 yeast,Mtb bLac sens,Sa ugtP lethal,BioA inh-2,HepG2 cytotox,NIH3T3 tox 5
O=C(COC(=O)c1ccc([N+](=O)[O-])o1)Nc1cccc2ccccc12,nt,15,80*,80,18,nt,nt,nt
N#Cc1ccc(-c2ccc3c(c2)[C@@H]2[C@@H](CCN2C(=O)c2ccc(F)cc2)[C@@H](CO)N3)cc1,40*,nt,nt,nt,nt,5,i,-6
O=S(=O)(O)c1cccc2c(N=Nc3ccc(O)c4ncccc34)cccc12,3,35,94*,9,-4,nt,nt,nt
O=C(Nc1ncc2c(n1)CC(c1ccccc1)CC2=O)c1ccco1 (stereo not given),98*,8,-1,-14,4,6,17,3
COc1ccc(C2CC(=O)C=C(c3cc(Cl)cc(Cl)c3)C2)cc1 (stereo not given),nt,9,nt,nt,14,nt,nt,nt
COC(=O)C1=CC(C(=O)OC)C2C3=C(C(=O)C2(C)C)C(C)n2c(=O)n(-c4ccccc4)c(=O)n2C3C1 (stereo not given),nt,5,nt,nt,-8,nt,nt,nt
COc1cc(C=CC(=O)N2CCCN(C(=O)C=Cc3cc(OC)c(OC)c(OC)c3)CC2)cc(OC)c1OC,nt,4,nt,nt,2,nt,nt,nt
CC(C)(C)OC(=O)NCCCCC(NC(=O)c1nc[nH]c1C(=O)NC(CCCCNC(=O)OC(C)(C)C)C(=O)OC(C)(C)C)C(=O)OC(C)(C)C (stereo not given),nt,6,nt,nt,3,nt,nt,nt
CCOC(=O)C1=C(CN2CCN(C(=O)c3ccco3)CC2)NC(=O)NC1c1ccc(OC(C)C)cc1 (stereo not given),44*,1,0,-3,5,nt,nt,nt
CCCCCCCCN1C(CC(=O)OCC)c2ccc(C(F)(F)F)cc2S1(=O)=O (stereo not given),nt,7,nt,nt,2,nt,nt,nt
CCOc1cccc(C(=O)NC(=S)Nc2ccc(N3CCN(CC)CC3)cc2)c1,0,2,-1,-10,94*,nt,nt,nt
O=C(CC1CC=CCCC(Cc2ccc(F)cc2)C(=O)OCC2CCCN2C1=O)NC(CO)Cc1ccccc1 (stereo not given),nt,1,nt,nt,4,nt,nt,nt
O=C(CCNC(=O)c1ccccc1Cl)NNC(=O)c1ccccc1O,nt,0,1,-8,2,nt,nt,nt
CC1=CSC(=C(C#N)C(=O)N2CCCCC2)N1c1ccccc1,nt,7,nt,nt,3,nt,nt,nt
Cc1nc2sc(C(c3ccc(Cl)cc3)N3CCN(c4ccccc4F)CC3)c(O)n2n1 (stereo not given),43*,4,1,1,-6,10,-5,-4
Cc1ccc(S(=O)(=O)N(C)C)cc1NC(=O)CSc1nncs1,51*,1,6,-2,1,-6,-8,-1
CCOC(=O)c1c(N)sc(C(N)=O)c1C,58*,5,0,84,8,-8,-9,0
O=C(/C=C/c1ccco1)c1cccc([N+](=O)[O-])c1,nt,13,27*,nt,5,nt,nt,nt

# Screens from PubChem BioAssay.
